Test results from the supplement of paper PMC11577813, “Eurasian spruce bark beetle detects lanierone using a highly expressed specialist odorant receptor, present in several functional sensillum types” (BMC Biology, 2024).
± gives the standard deviation of the averaged measurements.

Experiments:
[1] = system: (+)-isopinocamphone A-neuron OSN class; assay: net action potential response of A-neuron (blank-subtracted) (spikes/s (Hz)); higher = stronger excitation; details: 10 µg on filter paper; neuron: A neuron (large spike amplitude)
Outline: (§1)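 Spikes were counted in AutoSpike for the large-amplitude A-neuron or the small-amplitude B-neuron, using 0.5 s windows across 1–4 sensilla. Responses were reported as spikes/s after subtraction of the pre-stimulus count and of the blank, averaged across sensilla. The recordings came from one fixed antenna of live lab-reared adult Ips typographus via tungsten electrodes under a humidified, charcoal-filtered airstream of 1.8 L/min, with each compound given as 10 μg in paraffin oil on filter paper in a pipette, pulsed for 0.5 s at 0.3 L/min.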

[2] = system: (+)-trans-4-thujanol A-neuron OSN class; assay: as above; details: 10 µg on filter paper; neuron: A neuron (large spike amplitude)
Outline: as §1

[3] = system: (5S,7S)-trans-conophthorin A-neuron OSN class; assay: as above; details: 10 µg on filter paper; neuron: A neuron (large spike amplitude)
Outline: as §1

[4] = system: myrcene A-neuron OSN class; assay: as above; details: 10 µg on filter paper; neuron: A neuron (large spike amplitude)
Outline: as §1

[5] = system: p-cymene A-neuron OSN class; assay: as above; details: 10 µg on filter paper; neuron: A neuron (large spike amplitude)
Outline: as §1

[6] = system: lanierone-responsive B-neuron OSN class (ItypOR36); assay: net action potential response of lanierone B-neuron (blank-subtracted) (spikes/s (Hz)); higher = stronger excitation; details: 10 µg on filter paper, neuron: B neuron (small spike amplitude)
Outline: as §1

[7] = system: ipsdienol A-neuron OSN class; assay: net action potential response of A-neuron (blank-subtracted) (spikes/s (Hz)); higher = stronger excitation; details: 10 µg on filter paper; neuron: A neuron (large spike amplitude)
Outline: as §1

[8] = co-localized A-neuron class: (4S)-cis-verbenol
[9] = co-localized A-neuron class: (5S,7S)-trans-conophthorin
[10] = co-localized A-neuron class: (+)-isopinocamphone
[11] = co-localized A-neuron class: (+)-trans-4-thujanol
[12] = co-localized A-neuron class: ipsdienol
[13] = co-localized A-neuron class: myrcene
[14] = co-localized A-neuron class: p-cymene

Compound | net action potential response [1] | net action potential response [2] | net action potential response [3] | net action potential response [4] | net action potential response [5] | net action potential response [6, 8] | net action potential response [6, 9] | net action potential response [6, 10] | net action potential response [6, 11] | net action potential response [6, 12] | net action potential response [6, 13] | net action potential response [6, 14] | net action potential response [7]
C=CC(=C)CCC=C(C)C [Myrcene] | -2 ± 2 | 0.5 ± 3 | 2 ± 10 | 128 | 3.33 ± 2.3 | 7.33 ± 7.6 | 0 ± 6 | 1.33 ± 9 | 2.5 ± 6.6 | 2.67 ± 4.2 | -6 | -2.67 ± 4.6 | 
CC[C@H]1O[C@]2(C)CCC[C@H]1O2 (racemic) [(±)-exo-Brevicomin] | -0.667 ± 4.2 | 2.5 ± 2.5 | 173 ± 40 | 6 | 0 ± 2 | 0 ± 2 | -4 ± 2 | -2 | -1 ± 1.1 | 4 ± 12 | 2 | -3.33 ± 2.3 | 
CCC/C=C/C=O [(E)-hex-2-enal] | -3.33 ± 2.3 | 1 ± 5.8 | 4.67 ± 4.2 | 2 | 3 ± 1.4 | -2.67 ± 18 | 0 ± 2 | -2.67 ± 3.1 | -1.5 ± 3.4 | 0.667 ± 1.1 | -6 | -2 ± 8.5 | 
CCC(C)CO (racemic) [(±)-2-Methyl-1-butanol] | 0 ± 2 | 2.5 ± 6.8 | 5 ± 1.1 | 4 | 8 ± 4 | 0 ± 3.5 | 2 ± 3.3 | -2 ± 2 | 3.5 ± 3 | -1.33 ± 5 | -4 | -2 ± 4 | 3.33 ± 1.1
C=Cc1ccc(OC)cc1 [4-Vinyl anisole] | -0.667 ± 4.2 | 1.5 ± 3.4 | -1.33 ± 3.1 | -2 | 15.3 ± 14 | 1.33 ± 9 | 3.33 ± 4.6 | 1.33 ± 9.2 | -2.5 ± 5.5 | 2.67 ± 6.4 | 0 | 0 ± 7.2 | 
CC/C=C\CCO | 10.7 ± 27 | 74.5 ± 42 | -2 ± 4 | 6 | 0 ± 4 | 2.67 ± 6.4 | -4 ± 6 | -4 ± 2 | -4.5 ± 3.4 | -5.33 ± 5.8 | -6 | 0 | 
CCC/C=C\CO | 18 ± 19 | 25.5 ± 12 | -2 ± 6 | 2 | 0 | 2 ± 11 | 2 ± 5.3 | -7.33 ± 4.6 | 2 ± 3.6 | 0.667 ± 3.1 | 6 | 2.67 ± 4.2 | 
C[C@@H]1C(=O)C[C@H]2C[C@@H]1C2(C)C [(+)-Isopinocamphone] | 172 ± 28 | -2 ± 5.9 | 1.33 ± 1.1 | -4 | -3.33 ± 2.3 |  |  |  |  |  |  |  | 
c1ccc2c(c1)CCO2 [2,3-Dihydrobenzofuran] | 2 ± 2 | -1.5 ± 1.9 | 1.33 ± 3.1 | -6 | 6.67 ± 5.8 |  |  |  |  |  |  |  | 
COc1ccccc1 [Anisole] | 2 ± 5.3 | 1 ± 4.2 | 1.33 ± 4.2 | -2 | 10.7 ± 5.8 | -1.33 ± 8.3 | 0 ± 6 | -2.67 ± 2.3 | -2.5 ± 4.1 | 2.67 ± 4.6 | 2 | -3 ± 1.4 | 
CC(C)[C@@]12CC[C@@](C)(O)[C@@H]1C2 [(+)-trans-4-Thujanol] | 11.3 ± 16 | 133 ± 37 | -1 ± 1.1 | -4 | 37.3 ± 13 |  |  |  |  |  |  |  | -4 ± 4
CC12CCC(CC1)C(C)(C)O2 [1,8-Cineole] | -2.67 ± 2.3 | 1 ± 3.8 | 2.67 ± 10 | 8 | 13.3 ± 11 | 4 ± 9.2 | -6.67 ± 6.1 | 0.667 ± 4.2 | -1 ± 2.6 | 0 ± 10 | -4 | 0 ± 5.3 | 
CC1=CCC(=C(C)C)CC1 [Terpinolene] | 3.33 ± 5.8 | 0.5 ± 5.5 | 4 ± 6.9 | 2 | 20 ± 16 |  |  |  |  |  |  |  | 
CC(=O)OC/C=C(\C)CCC=C(C)C [Geranyl acetate] | 0.667 ± 7 | 0 | 2 ± 7.2 | -4 | 1 ± 1.4 | -2.67 ± 7.6 | -2 ± 9.2 | -0.667 ± 2.3 | -2 ± 4.3 | -2 ± 5.3 | 0 | -2 ± 5.7 | 
CC1=CCC2C(C1)C2(C)C (single isomer, unassigned; (+)) [(+)-3-Carene] | 2 ± 5.3 | 7.5 ± 6.8 | 6.67 ± 4.6 | 12 | 50.7 ± 18 | 1.33 ± 13 | 3.33 ± 2.3 | -2.67 ± 5 | -2.5 ± 2.5 | -1.33 ± 4.2 | -2 | -3.33 ± 4.2 | 
CC12CCC(CC1=O)C2(C)C (racemic) [(±)-Camphor] | 125 ± 40 | 2 ± 5.7 | 5.33 ± 7 | -6 | 6.67 ± 16 |  |  |  |  |  |  |  | 

Compound | net action potential response [1] | net action potential response [2] | net action potential response [3] | net action potential response [4] | net action potential response [5] | net action potential response [6, 8] | net action potential response [6, 9] | net action potential response [6, 10] | net action potential response [6, 11] | net action potential response [6, 12] | net action potential response [6, 13] | net action potential response [6, 14] | net action potential response [7]
CCc1ccc(O)c(OC)c1 [4-Ethylguaiacol] | -1.33 ± 2.3 | 1 ± 1.1 | 3.33 ± 4.2 | 4 | 0.667 ± 2.3 |  |  |  |  |  |  |  | 
C[C@H]1C(=O)C[C@H]2C[C@@H]1C2(C)C [(-)-Pinocamphone] | 119 ± 57 | -0.5 ± 1.9 | 2 ± 2 | 0 | 3.33 ± 3.1 |  |  |  |  |  |  |  | 
C[C@]12CCC[C@](C)(OC1)O2 (racemic) [(±)-Frontalin] | 2 ± 5.3 | 1 ± 3.5 | 96 ± 57 | -8 | 1.33 ± 1.1 |  |  |  |  |  |  |  | 2 ± 3.5
CC1=CCC(C(C)C)=CC1 [γ-Terpinene] | -0.667 ± 3.1 | -1 ± 4.2 | 3 ± 4.8 | 6 | 117 ± 49 |  |  |  |  |  |  |  | 2 ± 8.7
CC1(C)C2CC=C(CO)C1C2 (racemic) [(±)-Myrtenol] | 1.33 ± 5 | 1.5 ± 2.5 | -1 ± 3.5 | 2 | 1.33 ± 3.1 |  |  |  |  |  |  |  | 
COc1ccc(C)cc1 [4-Methyl anisole] | 7.33 ± 4.6 | 6.5 ± 3.4 | 2 ± 2 | -4 | 44 ± 12 |  |  |  |  |  |  |  | 
CC(=O)OCc1ccccc1 [Benzyl acetate] | 4 ± 3.5 | 0 ± 2.8 | 1.33 ± 4.2 | -4 | 0 ± 4 |  |  |  |  |  |  |  | -0.667 ± 5
CC(=O)OCCC(C)C [3-Methylbutyl acetate] | 4.67 ± 4.2 | 3.33 ± 3.1 | -2.67 ± 4.6 | 10 | 6.67 ± 5 | -8 ± 5.3 | 1.33 ± 2.3 | 3.33 ± 3.1 | 0 ± 5.3 | 2 | -6 | -2 ± 3.5 | 
CCCCCCO [1-Hexanol] | 18.7 ± 22 | 7 ± 5 | 6 ± 18 | 4 | 5.33 ± 1.1 |  |  |  |  |  |  |  | 
C=C1[C@@H]2CC[C@@H](C2)C1(C)C (racemic) [(±)-Camphene] | -2 ± 2 | 1.5 ± 1 | -2.67 ± 3.1 | 0 | -3 ± 1.4 |  |  |  |  |  |  |  | 
C=Cc1ccccc1 [Styrene] | 5.33 ± 6.1 | 8.5 ± 18 | 6 ± 7.2 | -2 | 18.7 ± 15 |  |  |  |  |  |  |  | 0 ± 2
CCC1CCC2(CCCO2)O1 (racemic) [(±)-Chalcogran] | -3.33 ± 1.1 | 9 ± 10 | 175 ± 15 | 2 | 0.667 ± 3.1 |  |  |  |  |  |  |  | 
CCCCCC(O)CC (racemic) [(±)-3-Octanol] | 10 ± 10 | 57.5 ± 45 | 13 ± 10 | 6 | 3.33 ± 2.3 | 1.33 ± 7.6 | -1 ± 3.5 | -3.33 ± 4.2 | -4 ± 8.6 | -4.67 ± 4.2 | -6 | -3.33 ± 5.8 | 
CC(=O)c1ccccc1 [Acetophenone] | 2.67 ± 4.2 | 2 ± 2.8 | 2 ± 2 | -2 | 4.67 ± 7.6 |  |  |  |  |  |  |  | 
CC(C)CCO [3-Methyl-1-butanol] | 2 ± 2 | 11 ± 11 | 3.33 ± 3.1 | -2 | 7.33 ± 6.1 | 3.33 ± 2.3 | 0.667 ± 6.1 | 1.33 ± 11 | -4 ± 2.3 | -4.67 ± 6.4 | -6 | -0.667 ± 2.3 | 
CCCCCC=O [Hexanal] | 4.67 ± 3.1 | 0.5 ± 4.4 | 2.67 ± 7.6 | 4 | 2 ± 3.5 |  |  |  |  |  |  |  | 0.667 ± 2.3
